Inconclusive results are not listed. Active and inactive are the calls of the source. Calls follow the shape of the dose curve; as a rule, active = well fitted curve in the direction sought with a large enough effect; inconclusive = small, poorly fitted or top-dose-only effect, or another doubt; inactive = no such curve, though single readings can be large; an effect the other way counts as inactive or inconclusive.
What was measured:
[1] = qHTS of pediatric cancer cell lines to identify multiple opportunities for drug repurposing: Primary screen for DAOY cells (AID 1347090); details: DAOY medulloblastoma viability, CellTiter-Glo luminescence, 48 h; series mostly up to 46 µM; also: nearly all actives have a fitted effect of over 55% in size
Summary of the method: (§1)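 Cell viability, CellTiter-Glo luminescence; 500-1,000 cells/well, 8- or 11-point titration, 48 h compound exposure at 37 degrees C, 5% CO2. Controls: DMSO neutral, bortezomib 2.3 µM final as positive.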

[2] = qHTS of pediatric cancer cell lines to identify multiple opportunities for drug repurposing: Primary screen for SJ-GBM2 cells (AID 1347091); details: SJ-GBM2 viability, CellTiter-Glo luminescence, 48 h; series mostly up to 46 µM
Summary of the method: as §1

[3] = qHTS of pediatric cancer cell lines to identify multiple opportunities for drug repurposing: Primary screen for A673 cells (AID 1347092); details: A673 Ewing sarcoma viability, CellTiter-Glo ATP luminescence, 48 h; series mostly up to 46 µM; also: nearly all actives have a fitted effect of over 45% in size
Summary of the method: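 Cells are plated, rested 5 h, dosed by pintool, incubated 48 h, then lysed with CellTiter-Glo and read by luminescence. DMSO is the neutral control; bortezomib at 2.3 uM final is the positive control.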

[4] = qHTS of pediatric cancer cell lines to identify multiple opportunities for drug repurposing: Primary screen for SK-N-MC cells (AID 1347093); details: SK-N-MC viability, CellTiter-Glo luminescence, 48 h; series mostly up to 46 µM
Summary of the method: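 Metabolically active cells were quantified by ATP-dependent luminescence (CellTiter-Glo, 15 min at room temperature) following 48 h treatment. Cells had been plated at 500-1,000 per well and settled for 5 h beforehand.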

[5] = qHTS of pediatric cancer cell lines to identify multiple opportunities for drug repurposing: Primary screen for BT-37 cells (AID 1347094); details: BT-37 viability, CellTiter-Glo luminescence, 48 h; series mostly up to 57.3 µM
Summary of the method: (§2)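 Luminescence from CellTiter-Glo served as readout of metabolically active cells after 48 h compound exposure. Titrations: MIPE 11-point, from 0.78 nM; NPC 8-point, from 0.59 nM (final). Concentration-response curves came straight from the primary screen.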

[6] = qHTS of pediatric cancer cell lines to identify multiple opportunities for drug repurposing: Primary screen for NB-EBc1 cells (AID 1347095); details: NB-EBc1 neuroblastoma viability, CellTiter-Glo luminescence, 48 h; series mostly up to 46 µM
Summary of the method: as §2

[7] = qHTS of pediatric cancer cell lines to identify multiple opportunities for drug repurposing: Primary screen for U-2 OS cells (AID 1347096); details: U-2 OS viability, CellTiter-Glo luminescence, 48 h; series mostly up to 46 µM; also: nearly all actives have a fitted effect of over 50% in size
Summary of the method: (§3)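 Cells (500-1,000/well) rested 5 h, then received compounds for 48 h; metabolically active cells were measured by CellTiter-Glo luminescence. Final concentrations spanned up to 46 µM (MIPE, 11-point) or 0.59 nM-46 µM (NPC, 8-point) in primary screens, 11-point in follow-ups.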

[8] = qHTS of pediatric cancer cell lines to identify multiple opportunities for drug repurposing: Primary screen for Saos-2 cells (AID 1347097); details: Saos-2 viability, CellTiter-Glo ATP luminescence, 48 h; series mostly up to 46 µM; also: nearly all actives have a fitted effect of over 40% in size
Summary of the method: as §2

[9] = qHTS of pediatric cancer cell lines to identify multiple opportunities for drug repurposing: Primary screen for SK-N-SH cells (AID 1347098); details: SK-N-SH viability, CellTiter-Glo luminescence, 48 h; series mostly up to 57 µM; also: nearly all actives have a fitted effect of over 65% in size
Summary of the method: as §3

[10] = qHTS of pediatric cancer cell lines to identify multiple opportunities for drug repurposing: Primary screen for NB1643 cells (AID 1347099); details: NB1643 neuroblastoma viability, CellTiter-Glo luminescence, 48 h; series mostly up to 46 µM; also: nearly all actives have a fitted effect of over 50% in size
Summary of the method: as §2

Measured: Potency

C=C1CC[C@@]2(O)[C@H]3Cc4ccc(O)c5c4[C@@]2(CCN3CC2CC2)[C@H]1O5
inactive: all assays above

Clc1cccc(N2CCNCC2)c1
inactive: all assays above

CCC(C(N)=O)N1CCCC1=O (stereo not given)
inactive: all assays above

O=c1[nH]c2ccccc2n1CCCN1CCC(n2c(=O)[nH]c3cc(Cl)ccc32)CC1
inactive: all assays above

CN1C(=S)CN=C(c2ccccc2)c2cc(Cl)ccc21
inactive: all assays above

OCCOc1ccccc1
inactive: all assays above

CC(C)(N)Cc1ccc(Cl)cc1
inactive: all assays above

N[C@@H](Cc1ccc(Oc2cc(I)c(O)c(I)c2)c(I)c1)C(=O)O
inactive: all assays above

CCN(CC)CCN1C(=O)CN=C(c2ccccc2F)c2cc(Cl)ccc21
inactive: all assays above

CN(C)CCc1ccc(O)cc1
inactive: all assays above

CC(C)(C)NCC(O)c1cc(Cl)c(N)c(Cl)c1 (stereo not given)
inactive: all assays above

CCN(CC)CCOC(=O)C(O)(c1ccccc1)c1ccccc1
inactive: all assays above

CCCC1CCCCN1 (stereo not given)
inactive: all assays above

CCN(CC)C(=O)N[C@@H]1C=C2c3cccc4[nH]cc(c34)C[C@@H]2N(C)C1
inactive: all assays above

CC(C)=CC1C(C(=O)OCc2cccc(Oc3ccccc3)c2)C1(C)C (stereo not given)
inactive: all assays above

CC[C@@H](CO)NC(=O)[C@@H]1C=C2c3cccc4[nH]cc(c34)C[C@H]2N(C)C1
inactive: all assays above

CC(C)NCC(O)c1ccccc1Cl (stereo not given)
inactive: all assays above

CC(=O)[C@H]1CC[C@H]2[C@@H]3CC[C@H]4C[C@H](O)CC[C@]4(C)[C@H]3C(=O)C[C@]12C
inactive: all assays above

FC(F)(F)c1cccc(C2=CCN(CCc3ccc4ccccc4c3)CC2)c1
inactive: all assays above

Nc1ccncc1
inactive: all assays above

— PubChem BioAssay (NCATS)
